Records with an inconclusive call do not appear. The source made the active and inactive calls. Calls come from the whole dose curve; as a rule, active = well fitted activation curve with a large enough effect in the signal ratio in the repeat runs (not every such curve was filed as active); inconclusive = weak or mixed curves, or effect the other way; inactive = flat fitted curve, though single readings scatter; the % refers to the signal ratio.

We go through 40 compounds from PubChem BioAssay (Tox21).

Bile acid receptor (Homo sapiens), sequence (Q96RI1 whole entry, looked up): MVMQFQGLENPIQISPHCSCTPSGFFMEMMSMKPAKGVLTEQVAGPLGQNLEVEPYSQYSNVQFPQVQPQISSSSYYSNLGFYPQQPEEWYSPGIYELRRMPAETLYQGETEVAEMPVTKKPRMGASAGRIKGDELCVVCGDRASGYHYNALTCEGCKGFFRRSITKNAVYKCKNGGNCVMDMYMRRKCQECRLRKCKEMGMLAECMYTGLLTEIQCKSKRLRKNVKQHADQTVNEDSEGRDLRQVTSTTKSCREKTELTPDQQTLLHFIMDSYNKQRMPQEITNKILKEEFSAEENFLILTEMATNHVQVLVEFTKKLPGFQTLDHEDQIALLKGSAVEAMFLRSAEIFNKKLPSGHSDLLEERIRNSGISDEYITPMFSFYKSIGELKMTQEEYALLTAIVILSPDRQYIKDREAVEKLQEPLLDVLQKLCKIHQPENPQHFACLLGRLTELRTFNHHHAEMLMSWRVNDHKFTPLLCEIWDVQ

This assay concerns the target Bile acid receptor (Homo sapiens) (UniProt Q96RI1). Nature of the assay: qHTS assay to identify small molecule agonists of the farnesoid-X-receptor (FXR) signaling pathway (AID 743220). The settings on record: HEK293T FXR-UAS-bla, beta-lactamase FRET ratio, 16 h; series mostly up to 62.6 µM. From the text:
National Center for Advancing Translational Sciences [NCATS]
NIH Chemical Genomics Center [NCGC]
U.S. Environmental Protection Agency [EPA]
National Institutes of Environmental Health Sciences [NIEHS]
National Toxicology Program [NTP]
U.S. Food and Drug Administration [FDA]
The farnesoid-X-receptor (FXR), a nuclear hormone receptor, is highly expressed in liver, intestine, kidney and adrenal cortex. Natural ligands of FXR are the bile acids (Cholic acid, Chenodeoxy cholic acid etc). FXR is an important regulator of diverse metabolic pathways, including the bile acid homeostasis, lipid and glucose metabolisms. FXR regulates the expression of target genes by binding either as a monomer or as a heterodimer with the retinoid X receptor (RXR). Numerous studies have reported that FXR exerts protective function during cholestasis, diabetes, liver regeneration, and cancer. To identify compounds that activate FXR signaling, GeneBLAzer FXR-UAS-bla HEK 293T cell line (Invitrogen, Carlsbad, CA) containing a beta-lactamase reporter gene under the control of a UAS response element was used to screen the Tox21 10K compound library.
Tox21 Assay Protocol Summary:
FXR-bla cells were dispensed at 5000 cells/5uL/well in 1536-well black wall/clear bottom plates using a Multidrop Combi (Thermo Fisher Scientific, Waltham, MA) dispenser. After the assay plates were incubated at 37C and 5% CO2 for 5 h, 23 nL of compounds dissolved in DMSO, positive controls or DMSO only was transferred to the assay plate by a Pintool station (Kalypsys, San Diego, CA). The assay plates were incubated at 37C for 16 h. After 1 uL of LiveBLAzerTM B/G FRET substrate was added using a Bioraptr Flying Reagent Dispenser (FRD) workstation (Beckman Coulter, Indianapolis, IN), the plates were incubated at room temperature for 2 h, and fluorescence intensity was measured by an Envision plate reader (PerkinElmer, Shelton, CT).
Turning to `CC(C)(OOC(C)(C)c1ccccc1)c1ccccc1`, the result was inactive.
For the compound `CCN(CC)C(=O)SCc1ccc(Cl)cc1`, the result was inactive.
With `CN(C)c1ccc(C(=O)c2ccc(N(C)C)cc2)cc1`, the outcome was inactive.
For `c1ccc(NNc2ccccc2)cc1` the value was “inactive”; for `CC(C)c1ccc(CO)cc1`, “inactive”; for `ClC1C(Cl)C(Cl)C(Cl)C(Cl)C1Cl` (stereo not given), “inactive”.
Turning to `CCCCNC(=O)n1c(NC(=O)OC)nc2ccccc21`, the outcome was inactive.
As to `O=P(O)(O)CCCl`, the outcome was inactive.
For the compound `CCCCC(CC)COC(=O)Cl` (stereo not given), the outcome was inactive.
For `CCC(C)c1cc([N+](=O)[O-])cc([N+](=O)[O-])c1O` (stereo not given) the value was “inactive”.
`CC(C)=CC1C(C(=O)OCc2coc(Cc3ccccc3)c2)C1(C)C` (stereo not given): the outcome was inactive.
Next, `N[C@@H](Cc1ccc(N(CCCl)CCCl)cc1)C(=O)O`: “inactive”; `c1nc[nH]n1`: “inactive”.
Regarding `C=C(C)[C@H]1Cc2c(ccc3c2O[C@@H]2COc4cc(OC)c(OC)cc4[C@@H]2C3=O)O1`, the result was inactive.
As for `OCC(O)CO`, the result was inactive.
On to `Oc1ccc(-c2ccccc2)cc1`, for which the result was inactive.
As for `Cc1cc(Cl)ccc1OCCCC(=O)O`, the outcome was inactive.
Regarding `CCCCCc1cc(O)cc(O)c1`, the outcome was inactive.
With `c1cc(OCC2CO2)ccc1Cc1ccc(OCC2CO2)cc1` (stereo not given), the result was inactive.
Take `c1ccc(-c2cccc(-c3ccccc3)c2)cc1`: the outcome was inactive.
In the case of `COP(=S)(OC)Oc1ccc([N+](=O)[O-])cc1`, the result was inactive.
Turning to `CCOP(=S)(OCC)O/N=C(\C#N)c1ccccc1`, the outcome was inactive.
For `Cc1cccc(N)c1N` the value was “inactive”; for `Brc1ccc(Oc2cc(Br)c(Br)cc2Br)c(Br)c1`, “inactive”; for `NCc1cccnc1`, “inactive”.
For `CC(C)N(C(=O)SCC(Cl)=C(Cl)Cl)C(C)C`, the outcome was inactive.
As to `Cc1ccc2c(c1N)C(=O)c1ccccc1C2=O`, the outcome was inactive.
Regarding `Oc1c(Cl)c(Cl)c(Cl)c(Cl)c1Cl`, the outcome was inactive.
For the compound `CCOc1cc(Oc2ccc(C(F)(F)F)cc2Cl)ccc1[N+](=O)[O-]`, the outcome was inactive.
Next, `COP(=O)(OC)OC`: “inactive”; `CCC(C)(C)c1ccc(O)cc1`: “inactive”; `CCCCCCCCOC(=O)c1ccccc1C(=O)OCCCCCCCC`: “inactive”.
For `CNC(=O)Oc1cccc2c1OC(C)(C)O2` the value was “inactive”.
Regarding `C#C[C@]1(O)CC[C@H]2[C@@H]3CCC4=CC(=O)CC[C@]4(C)[C@H]3CC[C@@]21C`, the outcome was inactive.
Regarding `CCCCN(CCCC)N=O`, the result was inactive.
Regarding `NNC(N)=S`, the outcome was inactive.
For `CCC(C)(c1ccc(O)cc1)c1ccc(O)cc1` the value was “inactive”; for `O=P(Oc1ccccc1)(Oc1ccccc1)Oc1ccccc1`, “inactive”.
`Nc1ccc(-c2ccc(N)c(N)c2)cc1N`: the outcome was inactive.
With `C=C(C)C(=O)OCC1CO1` (stereo not given), the outcome was inactive.
